Measurements reported in the supplement of paper PMC9135407.
“And” between values parts separate entries of the source, which are not always exact repeats. Equal entries are not always repeated. Structures can show the parent of a compound that is named as a salt. About 620 (11%) of roughly 5,800 compounds showed activity. The list comes from a sample in which actives are over-represented; it also holds similar structures and randomly drawn compounds. Values without a mark were called inactive.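 How the source made its calls: active = score above a cut-off or among the top three wells of a plate; in these data no inactive exceeds 0.85.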

System: primary human hepatic stellate cells (donor 1)
Assay: scaled lipid accumulation score (0 = DMSO-like, 1 = nortriptyline-like); higher = stronger HSC inactivation (lipid re-accumulation), active = hit call of the paper
Settings: 48 h
[1] = library stock concentration: 10 mM
[2] = library stock concentration: 1 mM
[3] = library stock concentration: 3.33 mM
[4] = library stock concentration: 2 mM
[5] = library stock concentration: 400 uM
[6] = library stock concentration: 80 uM

COCCOc1cc2nc[nH]c(=O)c2cc1OCCOC
scaled lipid accumulation score [1]: 0.018

CCCCC[C@H](O)/C=C/[C@H]1C=CC(=O)[C@@H]1CCCCCCC(=O)O [Prostaglandin A1]
scaled lipid accumulation score [2]: 0.022 and 0.047

Nc1nc2c([nH]c(=O)n2[C@H]2C[C@H](O)[C@@H](CO)O2)c(=O)[nH]1 [8-hydroxy-2'-deoxy Guanosine]
scaled lipid accumulation score [2]: ≤ 0

C[C@@H]1CC(=O)NN=C1c1ccc(NN=C(C#N)C#N)cc1
scaled lipid accumulation score [1]: 0.073

C[C@@H]1CC(=O)NN=C1c1ccc(NN=C(C#N)C#N)cc1 [Levosimendan]
scaled lipid accumulation score [3]: ≤ 0 | scaled lipid accumulation score [1]: ≤ 0

Cc1ccccc1/C=C/C1=NCCN1 [Metrazoline oxalate]
scaled lipid accumulation score [1]: 0.381

CCCCCC(=O)/C=C/C=C\CCCCCCCC(=O)O [13-Keto-octadeca-9Z,11E-dienoic acid]
scaled lipid accumulation score (library stock concentration: 100 uM): 0.012

O=Cc1c2[nH]c3ccccc3c2cc2[nH]c3ccccc3c12 [6-Formylindolo [3,2-B] carbazole]
scaled lipid accumulation score [2]: ≤ -0.02

NC(C(=O)O)c1ccc(C(=O)O)c(C(=O)O)c1 (configuration not stated)
scaled lipid accumulation score [1]: ≤ -0.006

CN(C)c1cc2c(Nc3ccc4c(cnn4Cc4ccccc4)c3)ncnc2cn1
scaled lipid accumulation score [1]: 0.524

Cc1c(NC(=O)OC[C@@H]2COCCN2)cn2ncnc(Nc3ccc4c(cnn4Cc4cccc(F)c4)c3)c12.Cl
scaled lipid accumulation score [3]: 1.15 (active) | scaled lipid accumulation score [1]: 1.2 (active)

Cc1nc2ccc(NC(=O)Nc3ccnc4cccnc34)cc2o1
scaled lipid accumulation score [1]: ≤ -0.006

CC(=O)[C@]1(O)Cc2c(O)c3c(c(O)c2[C@@H](O[C@H]2C[C@H](N)[C@H](O)[C@H](C)O2)C1)C(=O)c1ccccc1C3=O [Idarubicin]
scaled lipid accumulation score (library stock concentration: 4 mM): 0.387 | scaled lipid accumulation score [1]: ≤ -0.07

CC(=O)[C@]1(O)Cc2c(O)c3c(c(O)c2[C@@H](O[C@H]2C[C@H](N)[C@H](O)[C@H](C)O2)C1)C(=O)c1ccccc1C3=O
scaled lipid accumulation score [1]: 0.372

CC(=O)[C@]1(O)Cc2c(O)c3c(c(O)c2[C@@H](O[C@H]2C[C@H](N)[C@H](O)[C@H](C)O2)C1)C(=O)c1ccccc1C3=O [Idarubicin HCl]
scaled lipid accumulation score [3]: 0.288 | scaled lipid accumulation score [1]: 0.179

COc1cc(COc2cc(N)c(Cl)cc2C(=O)CCC2CCN(CCNS(C)(=O)=O)CC2)cc(OC)c1.Cl
scaled lipid accumulation score [1]: 1.06 (active)

CCCCN1CCC(CCC(=O)c2cc(Cl)c(N)cc2OC)CC1
scaled lipid accumulation score [1]: 0.511

COc1cc(N)c(Cl)cc1C(=O)CCC1CCN(CCNS(C)(=O)=O)CC1
scaled lipid accumulation score [1]: ≤ 0

CC(C)(Cc1ccc2ccccc2c1)NC[C@@H](O)COc1cccc(Cl)c1C#N
scaled lipid accumulation score [3]: 0.524 | scaled lipid accumulation score [1]: 0.023

CC(C)Oc1ccc(Cc2ccc(NC3=NCCN3)cc2)cc1
scaled lipid accumulation score [2]: 0.221

CN(C)C/C=C/C(=O)Nc1cc2c(Nc3ccc(F)c(Cl)c3)ncnc2cc1O[C@H]1CCOC1 [Afatinib  (TOVOK,  BIBW-2992) (2 mM)]
scaled lipid accumulation score [4]: 1.29 (active)

CN(C)CC=CC(=O)Nc1cc2c(Nc3ccc(F)c(Cl)c3)ncnc2cc1O[C@H]1CCOC1 [Afatinib (BIBW2992)]
scaled lipid accumulation score [3]: 1.12 (active)

CN(C)C/C=C/C(=O)Nc1cc2c(Nc3ccc(F)c(Cl)c3)ncnc2cc1O[C@H]1CCOC1 [Afatinib  (TOVOK,  BIBW-2992) (10 mM)]
scaled lipid accumulation score [1]: 0.256

CN(C)CC=CC(=O)Nc1cc2c(Nc3ccc(F)c(Cl)c3)ncnc2cc1OC1CCOC1 (configuration not stated)
scaled lipid accumulation score [4]: 0.855 (active)

CN(C)C/C=C/C(=O)Nc1cc2c(Nc3ccc(F)c(Cl)c3)ncnc2cc1O[C@H]1CCOC1 [Afatinib  (TOVOK,  BIBW-2992) (0.4 mM)]
scaled lipid accumulation score [5]: 0.318

CN(C)C/C=C/C(=O)Nc1cc2c(Nc3ccc(F)c(Cl)c3)ncnc2cc1O[C@H]1CCOC1
scaled lipid accumulation score [6]: 0.425 | scaled lipid accumulation score [5]: 0.614 | scaled lipid accumulation score [1]: 0.544

CN(C)C/C=C/C(=O)Nc1cc2c(Nc3ccc(F)c(Cl)c3)ncnc2cc1O[C@H]1CCOC1 [Afatinib (BIBW2992)]
scaled lipid accumulation score [1]: 0.323

Cc1cc(/C(=C/Nc2ccc(Cl)cc2)C(=O)Nc2ccc(Cl)cc2)on1
scaled lipid accumulation score [1]: 0.332

CCCCCC#CCC#CCCCCCCCC(=O)O [9,12-Octadecadiynoic Acid]
scaled lipid accumulation score [2]: 0.001

Cc1c(C)c2c(c(C)c1O)CCC(C)(CCCC(C)CCCC(C)CCCC(C)C)O2 (stereo not drawn) [Alpha-tochopherol]
scaled lipid accumulation score [1]: ≤ 0

COc1cc(C[C@H]2C(=O)OC[C@@H]2Cc2ccc(OC)c(OC)c2)ccc1O [Arctigenin]
scaled lipid accumulation score [1]: ≤ -0.006

C/C(=N\NC(=O)C1C(=O)NCC1c1ccccc1)c1cccc(Br)c1 (configuration not stated)
scaled lipid accumulation score [1]: ≤ -0.001

CCOC(=O)C1=C(N)Oc2ccc(Br)cc2[C@H]1[C@H](C#N)C(=O)OCC
scaled lipid accumulation score [1]: 1.15 (active)

CCOC(=O)C1=C(N)Oc2ccc(Br)cc2C1C(C#N)C(=O)OCC (configuration not stated)
scaled lipid accumulation score [3]: 0.391 | scaled lipid accumulation score [1]: 0.006

CCCCCCCCCCCCCCCC(=O)OCC(O)C1OC(=O)C(O)=C1O [L-Ascorbyl 6-palmitate]
scaled lipid accumulation score [3]: 0.009 | scaled lipid accumulation score [1]: ≤ 0

CC1(CN2CCC(n3c(=O)[nH]c4ccccc43)CC2)OCc2ccccc2-n2cccc21 (configuration not stated)
scaled lipid accumulation score [1]: 0.057

O=C(Nc1cc(Cl)cc2c1[nH]c1cnccc12)c1cccnc1 [IKK Inhibitor X]
scaled lipid accumulation score [3]: ≤ 0

C#Cc1cccc(Nc2ncnc3cc(OCCOC)c(OCCOC)cc23)c1 [Erlotinib]
scaled lipid accumulation score (library stock concentration: 5.1 mM): ≤ -0.006

COc1cc2ncnc(Nc3ccc(NC(=O)c4ccccc4)cc3)c2cc1OC [Aurora Kinase Inhibitor II]
scaled lipid accumulation score [3]: ≤ 0

COc1cc2c(Nc3ccc(NC(=O)c4ccccc4)cc3)ncnc2cc1OCCCN1CCOCC1 [listing 1 of 4 here]
scaled lipid accumulation score [1]: 1.14 (active)

COc1cc2ncnc(N3CCN(C(=O)Nc4ccc(Oc5ccccc5)cc4)CC3)c2cc1OC
scaled lipid accumulation score [6]: ≤ -0.001 | scaled lipid accumulation score [5]: ≤ -0.001 | scaled lipid accumulation score [4]: ≤ -0.001 | scaled lipid accumulation score [1]: ≤ -0.001

C#Cc1cccc(Nc2ncnc3cc(OCCOC)c(OCCOC)cc23)c1 [Erlotinib HCl (OSI-744)]
scaled lipid accumulation score [3]: ≤ 0 | scaled lipid accumulation score [1]: ≤ 0

COc1cc2c(N3CCN(C(=O)Nc4ccc(OC(C)C)cc4)CC3)ncnc2cc1OCCCN1CCCCC1 [listing 1 of 2 here]
scaled lipid accumulation score [5]: 0.045 | scaled lipid accumulation score [4]: 0.538 | scaled lipid accumulation score [1]: 0.65

COc1cc2c(Nc3ccc(NC(=O)c4ccccc4)cc3)ncnc2cc1OCCCN1CCOCC1 [listing 2 of 4 here]
scaled lipid accumulation score [1]: 1.03 (active)

COc1cc2ncnc(N3CCN(C(=O)Nc4ccc(Oc5ccccc5)cc4)CC3)c2cc1OC [PDGF Receptor Tyrosine Kinase Inhibitor III]
scaled lipid accumulation score [3]: ≤ 0

C#Cc1cccc(Nc2ncnc3cc(OC)c(OCCCCCCC(=O)NO)cc23)c1
scaled lipid accumulation score [3]: 0.652 | scaled lipid accumulation score [1]: 0.306

COc1cc2c(Nc3ccc(NC(=O)c4ccccc4)cc3)ncnc2cc1OCCCN1CCOCC1 [listing 3 of 4 here]
scaled lipid accumulation score [3]: 1.06 (active) | scaled lipid accumulation score [1]: 1.11 (active)

COc1cc2c(N3CCN(C(=O)Nc4ccc(OC(C)C)cc4)CC3)ncnc2cc1OCCCN1CCCCC1 [listing 2 of 2 here]
scaled lipid accumulation score [1]: 1.24 (active)

COc1cc2c(N3CCN(C(=O)Nc4ccc(OC(C)C)cc4)CC3)ncnc2cc1OCCCN1CCCCC1 [Tandutinib (MLN518)]
scaled lipid accumulation score [3]: 0.295 | scaled lipid accumulation score [1]: 0.406

C#Cc1cccc(Nc2ncnc3cc(OCCOC)c(OCCOC)cc23)c1
scaled lipid accumulation score [6]: ≤ -0.009 | scaled lipid accumulation score [5]: ≤ -0.009 and ≤ -0.005 | scaled lipid accumulation score [4]: ≤ -0.009 and ≤ -0.005 | scaled lipid accumulation score [1]: 0.052 and 0.04

COc1cc2c(Nc3ccc(NC(=O)c4ccccc4)cc3)ncnc2cc1OCCCN1CCOCC1 [listing 4 of 4 here]
scaled lipid accumulation score [6]: ≤ -0.001 | scaled lipid accumulation score [5]: ≤ -0.009 | scaled lipid accumulation score [4]: 0.256

C[C@]12C=CC(=O)N[C@@H]1CC[C@@H]1[C@@H]2CC[C@]2(C)[C@@H](C(=O)Nc3cc(C(F)(F)F)ccc3C(F)(F)F)CC[C@@H]12 [Dutasteride]
scaled lipid accumulation score [3]: ≤ 0 | scaled lipid accumulation score [1]: 0.409

Cc1cc(Nc2nc(-c3ccccc3)nc3ccccc23)n[nH]1 [GSK-3 Inhibitor XIII]
scaled lipid accumulation score [3]: ≤ 0

CCCCCC=CCC=CCCCCCCCC(=O)OC(COC(=O)CCCCCCCCCCCCCCC)COP(=O)(O)OCCN (configuration not stated) [1-Palmitoyl-2-linoleoyl PE]
scaled lipid accumulation score [2]: 0.006

CCCCC/C=C\C/C=C\C/C=C\CCCCCCC(=O)OCC [Dihomo-.gamma.-Linolenic Acid ethyl ester]
scaled lipid accumulation score [2]: 0.019

COc1ccc2cc(CC(=O)O)ccc2c1 [6-methoxy Naphthalene Acetic Acid]
scaled lipid accumulation score [2]: 0.002

CC#CCC(C)[C@@H](O)/C=C/[C@@H]1[C@H]2C/C(=C/CCCC(=O)O)C[C@H]2C[C@H]1O (stereo partly drawn) [15(R)-Iloprost]
scaled lipid accumulation score [2]: ≤ 0

CC(C)(C(=O)NCC(F)(F)C(F)(F)F)C(=O)N[C@@H]1C(=O)Nc2ccccc2-c2ccccc21
scaled lipid accumulation score [3]: ≤ 0 | scaled lipid accumulation score [1]: ≤ 0

CC(=O)Nc1c(I)cc(I)c(C(=O)O)c1I [Acetriazoic acid]
scaled lipid accumulation score (library stock concentration: 3.6 mM): 0.001 | scaled lipid accumulation score [1]: ≤ -0.027

CSc1nc(-c2ccnc(NC(C)c3ccccc3)c2)c(-c2ccc(F)cc2)[nH]1 (configuration not stated) [p38 MAP Kinase Inhibitor III]
scaled lipid accumulation score [3]: ≤ 0

CCCCCCCCCCCCCCCC(=O)OC(CC(=O)O)C[N+](C)(C)C (racemic) [Palmitoyl-DL-Carnitine chloride]
scaled lipid accumulation score [1]: 0.446
